# Test results as given in PubChem BioAssay (Tox21).
# Calls of active or inactive are those of the source. Calls follow the shape of the dose curve; as a rule, active = well fitted activation curve with a large enough effect in the repeat runs; inconclusive = weak or mixed curves; inactive = flat fitted curve, though single readings scatter.
# Assay: A CellTox Green Cytotoxicity Assay to monitor cytotoxicity in HepG2 cells - 0 hour (AID 1224882); also: nearly all actives have a fitted effect of over 35% in size
# Settings: CellTox Green fluorescence; series mostly up to 76.8 µM; cytotoxicity: at the top concentration
# Summary of the method: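 Nonlytic assay: viable cells exclude the dye, so fluorescence scales with cell death. HepG2 at 600 cells/well, compounds added after 5 h, signal read across 40 h.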
# % is scaled to controls: 0 for no effect and ±100 for the full control effect.
row,SMILES,cytotoxicity
1,CCCC(=O)OCc1ccccc1,4.55% (inactive)
2,CCCCCCCCC(=O)OCC(C)OC(=O)CCCCCCCC (centres undefined),2.2% (inactive)
3,CC[C@H](NC(C)C)[C@H](O)c1ccc(O)c2[nH]c(=O)ccc12,-2.55% [at 35.3 µM] (inactive)
4,O=C(O)c1ccncc1,-1.44% (inactive)
5,CCCCCCCCOCCCN,-3.15% (inactive)
6,COc1cc(CNC(=O)CCCC/C=C/C(C)C)ccc1O,0.472% (inactive)
7,C[C@H]1C[C@H]2[C@@H]3CCC4=CC(=O)C=C[C@]4(C)[C@@]3(F)[C@@H](O)C[C@]2(C)[C@@]1(O)C(=O)COP(=O)(O)O,-1.34% (inactive)
8,CC(C)(C)N,0.176% (inactive)
9,CNc1ccccc1,2.1% (inactive)
10,C=Cc1ccc(C=C)cc1,-7.31% (inactive)
11,C/C=C1\[C@H]2C=C(C)C[C@]1(N)c1ccc(=O)[nH]c1C2,-5.93% [at 35.3 µM] (inactive)
12,O=C1OC(=O)C2CC=CCC12 (centres undefined),-0.0107% (inactive)
13,CC1(C)C(=O)NC(=O)N1CO,7.42% (inactive)
14,Nc1ccc(C(=O)Oc2ccccc2)c(O)c1,0.914% [at 35.3 µM] (inactive)
15,COC(=O)/C=C/C(C)=C\C=C\C(C)=C\C=C\C=C(C)\C=C\C=C(C)\C=C\C(=O)O,2.71% (inactive)
16,O=c1[nH]nc(-c2ccc([N+](=O)[O-])o2)o1,-3.69% (inactive)
17,C/C(=C(\CCO)SS/C(CCO)=C(\C)N(C=O)Cc1cnc(C)nc1N)N(C=O)Cc1cnc(C)nc1N,1.73% [at 35.3 µM] (inactive)
18,O=[N+]([O-])c1cccc(I)c1,-1.18% (inactive)
19,CC(=O)Nc1ccccc1O,2.61% (inactive)
20,CC1(COc2ccc(CC3SC(=O)NC3=O)cc2)CCCCC1 (centres undefined),-3.12% [at 35.3 µM] (inactive)

row,SMILES,cytotoxicity
1,CC(=O)c1ccc(Cl)c(Cl)c1Cl,2.59% (inactive)
2,CC(=O)Oc1cccc2c1C(=O)c1c(OC(C)=O)cc(C(=O)O)cc1C2=O,-0.837% [at 35.3 µM] (inactive)
3,CC1=C(C)C(=O)C(C(CCCCCC(=O)O)c2ccccc2)=C(C)C1=O (centres undefined),-6.83% [at 35.3 µM] (inactive)
4,CO[C@@H]1COCC[C@@H]1N[C@@H]1CC[C@@](C(=O)N2CCc3ncc(C(F)(F)F)cc3C2)(C(C)C)C1,2.88% (inactive)
5,O=C(NC1CCN(CCc2c[nH]c3ccccc23)CC1)c1ccccc1,-10.5% [at 35.3 µM] (inactive)
6,N#CCCCC(C#N)CCC#N (centres undefined),-0.815% (inactive)
7,C(/C=C/C=C/Nc1ccccc1)=Nc1ccccc1,-0.922% (inactive)
8,CCC(C)C1N=C(C)C(C)S1 (centres undefined),-0.46% (inactive)
9,Cc1cc(C)n(CO)n1,5.72% (inactive)
10,CCOc1ccccc1O,-3.55% (inactive)
11,CCC1=C(C)CN(C(=O)NCCc2ccc(S(=O)(=O)NC(=O)NC3CCC(C)CC3)cc2)C1=O (centres undefined),14.7% [at 35.3 µM] (inactive)
12,O=C1c2ccccc2C(=O)c2c1ccc(O)c2O,1.28% [at 35.3 µM] (inactive)
13,CC(C)C/C=C(\C=O)c1ccccc1,-0.649% (inactive)
14,CC(C)=CCC[C@H](C)CCO,2.05% (inactive)
15,Cc1ccc(NC=O)c(C)c1,-2.42% (inactive)
16,NC(=O)c1cc[n+](CC2=C(C(=O)[O-])N3C(=O)[C@@H](NC(=O)Cc4cccs4)[C@H]3SC2)cc1,-0.851% [at 35.3 µM] (inactive)
17,[O-][n+]1ccc(Cl)cc1,-4.04% (inactive)
18,COc1ccc(/C=C/S(=O)(=O)NC(=O)c2ccc(C)cc2Cl)cc1,-0.133% (inactive)
19,CCC(C(=O)O)c1ccc(N2Cc3ccccc3C2=O)cc1 (centres undefined),-4.84% [at 35.3 µM] (inactive)
